Data from PubChem BioAssay (EPA / NIEHS).
Where “and” joins values, the source holds several entries; their conditions need not be identical. Identical values can stand only once. Results filed as inconclusive are left out. A structure can be active in one record and inactive in another. Calls of active or inactive are those of the source. The calls were made as follows, unless noted: active = hit-call score of the fitted dose curve at least 0.9, where 1 is the maximum; inactive = score below 0.9.

How the values were obtained:
[1] = read-out: Interleukin-8 (IL8), CXCL8 (gene 3576); assay: BSK_3C_IL8: BioMAP Diversity Plus: 3C Assay for Interleukin-8 (IL8) Biomarker Activity (AID 2283020); details: primary human endothelial cells (HUVEC); actives raise or lower the signal
Procedure, shortened: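 IL-8 was measured by ELISA in HUVEC cultures 24 h after chemical dosing, with gain or loss of signal fitted relative to DMSO. Parallel SRB total-protein staining tracked overt cytotoxicity.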

[2] = read-out: Monokine induced gamma interferon (MIG), CXCL9 (gene 4283); assay: BSK_3C_MIG: BioMAP Diversity Plus: 3C Assay for Monokine induced gamma interferon (MIG) Biomarker Activity (AID 2283021); details: primary human endothelial cells (HUVEC); actives raise or lower the signal
Procedure, shortened: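 ELISA measurement of MIG in human umbilical vein endothelial cells 24 h after treatment. Cytotoxicity tracked by SRB staining in parallel cultures; gain or loss of signal fitted relative to DMSO.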

[3] = target: human Vitamin D Receptor (VDR), VDR (gene 7421) (UniProt P11473); assay: ATG_VDR_TRANS: Attagene TRANS-FACTORIAL HepG2 Assay for human Vitamin D Receptor (VDR) (AID 2283022; active = hit-call score of the fitted dose curve at least 0.9, where 1 is the maximum)
Procedure, shortened: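 Transactivation by an exogenous VDR-Gal4 chimera in transiently transfected HepG2 cells was measured as reporter transcript level 24 hours after chemical treatment. RT-PCR products were analysed by capillary electrophoresis and fitted in the positive direction relative to DMSO.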

[4] = BSK_3C_SRB: Viability Assessment in the BioMAP Diversity Plus: 3C Assay (AID 2283023); details: primary human endothelial cells (HUVEC);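 also: fitted both ways against DMSO so a hit may be signal rise or drop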
Procedure, shortened: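 Cytotoxicity readout in parallel HUVEC 3C cultures: after 24 h compound exposure, cells fixed with 10% TCA, stained with 0.1% SRB and read at 560 nm. Gain or loss relative to DMSO fitted.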

[5] = read-out: Matrix Metallopeptidase 1 (MMP1), MMP1 (gene 4312); assay: BSK_BE3C_MMP1: BioMAP Diversity Plus: BE3C Assay for Matrix Metallopeptidase 1 (MMP1) Biomarker Activity (AID 2283024); details: primary human bronchial epithelial cells; actives raise or lower the signal
Procedure, shortened: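 ELISA measurement of MMP-1 after 24 h compound exposure of primary human bronchial epithelial cells. Changes in either direction fitted relative to DMSO; parallel SRB staining checked overt cytotoxicity.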

[6] = BSK_3C_Vis: BioMAP Diversity Plus: 3C Assay for Morphology Visualization (AID 2283025); details: primary human endothelial cells (HUVEC);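 also: fitted both ways so gain or loss versus DMSO counts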;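 as to AC50: light microscopy image of cell morphology used as background control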
Procedure, shortened: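 Light-microscopy visualization of HUVEC cultures at 24 h post-treatment, with DMSO as baseline for bidirectional fitting.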

[7] = read-out: Pselectin, SELP (gene 6403); assay: BSK_4H_Pselectin: BioMAP Diversity Plus: 4H Assay for Pselectin Biomarker Activity (AID 2283026); details: primary human endothelial cells (HUVEC); actives raise or lower the signal
Procedure, shortened: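 ELISA of surface P-selectin on HUVEC, 24 h after dosing, with parallel SRB staining (0.1% after 10% TCA fixation, 560 nm) for overt cytotoxicity. Activity fitted in both directions relative to DMSO.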

[8] = BSK_4H_SRB: Viability Assessment in the BioMAP Diversity Plus: 4H Assay (AID 2283027); details: primary human endothelial cells (HUVEC);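 also: cells exposed to compound for 24 h before staining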;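 as to AC50: curves fitted both ways versus DMSO so AC50 may be loss or gain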
Procedure, shortened: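 Cytotoxicity readout: sulforhodamine B (0.1%) staining of total protein after 10% TCA fixation, measured at 560 nm in human umbilical vein endothelium at 24 h. DMSO set the baseline; fitting was bidirectional.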

[9] = BSK_BE3C_SRB: Viability Assessment in the BioMAP Diversity Plus: BE3C Assay (AID 2283028); details: primary human bronchial epithelial cells;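 as to AC50: fitted both ways so AC50 may mark signal gain or loss versus DMSO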
Procedure, shortened: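 Cytotoxicity read-out: SRB (0.1%) staining of TCA-fixed (10%) human lung bronchial epithelial cells, absorbance 560 nm, 24 h post-dosing. Curves fitted both directions relative to DMSO.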

[10] = read-out: Thrombomodulin, THBD (gene 7056); assay: BSK_3C_Thrombomodulin: BioMAP Diversity Plus: 3C Assay for Thrombomodulin Biomarker Activity (AID 2283029); details: primary human endothelial cells (HUVEC); actives raise or lower the signal
Procedure, shortened: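 ELISA measurement of thrombomodulin on HUVEC surface 24 h after chemical dosing; activity fitted in both directions relative to DMSO vehicle.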

[11] = read-out: Urokinase-type plasminogen activator receptor (uPAR), PLAUR (gene 5329); assay: BSK_4H_uPAR: BioMAP Diversity Plus: 4H Assay for Urokinase-type plasminogen activator receptor (uPAR) Biomarker Activity (AID 2283030); details: primary human endothelial cells (HUVEC); actives raise or lower the signal
Procedure, shortened: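 uPAR level read by ELISA on HUVEC cultures (BioMAP 4H) 24 h post-dosing, analyzed for gain or loss relative to DMSO. Parallel SRB staining assessed overt cytotoxicity.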

[12] = read-out: Vascular endothelial growth factor receptor 2 (Homo sapiens) (UniProt P35968); assay: BSK_4H_VEGFRII: BioMAP Diversity Plus: 4H Assay for Vascular endothelial growth factor receptor 2 (VEGFR2) Biomarker Activity (AID 2283031); details: primary human endothelial cells (HUVEC); actives raise or lower the signal;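 as to AC50: cell-surface VEGFR2 protein level quantified by ELISA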
Procedure, shortened: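 Measured by ELISA after 24 h of compound treatment: VEGFR2 on primary human umbilical vein endothelial cells, fitted in both directions relative to DMSO. Parallel cultures received SRB staining (560 nm) for overt cytotoxicity.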

[13] = read-out: Human Leukocyte Antigen - DR isotype (HLADR), HLA-DRA (gene 3122); assay: BSK_BE3C_HLADR: BioMAP Diversity Plus: BE3C Assay for Human Leukocyte Antigen - DR isotype (HLADR) Biomarker Activity (AID 2283032); details: primary human bronchial epithelial cells; actives raise or lower the signal
Procedure, shortened: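 Cell-surface HLA-DR ELISA readout at 24 h after dosing in the BE3C primary human lung bronchial epithelial system; gain or loss of signal against DMSO, with parallel sulforhodamine B staining of total protein for overt cytotoxicity.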

[14] = read-out: Vascular cell adhesion molecule 1 (VCAM1), VCAM1 (gene 7412); assay: BSK_4H_VCAM1: BioMAP Diversity Plus: 4H Assay for Vascular cell adhesion molecule 1 (VCAM1) Biomarker Activity (AID 2283033); details: primary human endothelial cells (HUVEC); actives raise or lower the signal
Procedure, shortened: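 VCAM-1 ELISA read 24 h after chemical dosing of HUVEC in the BioMAP 4H system, with gain or loss of signal fitted relative to DMSO. Parallel SRB staining (560 nm) checked overt cytotoxicity.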

[15] = read-out: Interferon-gamma inducible Protein 10 (IP10), CXCL10 (gene 3627); assay: BSK_BE3C_IP10: BioMAP Diversity Plus: BE3C Assay for Interferon-gamma inducible Protein 10 (IP10) Biomarker Activity (AID 2283034); details: primary human bronchial epithelial cells; actives raise or lower the signal
Procedure, shortened: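 IP-10 quantified by ELISA in human primary bronchial epithelial cell cultures at 24 hours post-dosing. Gain or loss of signal fitted relative to DMSO; parallel SRB staining assessed overt cytotoxicity.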

[16] = read-out: Monokine induced gamma interferon (MIG), CXCL9 (gene 4283); assay: BSK_BE3C_MIG: BioMAP Diversity Plus: BE3C Assay for Monokine induced gamma interferon (MIG) Biomarker Activity (AID 2283035); details: primary human bronchial epithelial cells; actives raise or lower the signal
Procedure, shortened: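 hu bronchial epithelial 1° cells, 24 h cpd; MIG by ELISA; bidirectional fit, DMSO = baseline.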

[17] = read-out: Transforming growth factor beta 1 (TGFb1), TGFB1 (gene 7040); assay: BSK_BE3C_TGFb1: BioMAP Diversity Plus: BE3C Assay for Transforming growth factor beta 1 (TGFb1) Biomarker Activity (AID 2283036); details: primary human bronchial epithelial cells; actives raise or lower the signal
Procedure, shortened: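 ELISA readout of TGF-b1 from human lung bronchial epithelial primary cells, taken 24 h post-treatment. Gain or loss of signal fitted relative to DMSO baseline, with parallel SRB staining for overt cytotoxicity.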

[18] = read-out: Plasminogen activator inhibitor-1 (PAI1), SERPINE1 (gene 5054); assay: BSK_BE3C_PAI1: BioMAP Diversity Plus: BE3C Assay for Plasminogen activator inhibitor-1 (PAI1) Biomarker Activity (AID 2283037); details: primary human bronchial epithelial cells; actives raise or lower the signal
Procedure, shortened: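 PAI-1 was measured by ELISA in human primary bronchial epithelial cultures 24 h after chemical dosing, with cytotoxicity checked by SRB total-protein staining in parallel cultures. Activity was fitted in both directions relative to DMSO.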

[19] = read-out: urokinase plasminogen activator (uPA), PLAU (gene 5328); assay: BSK_BE3C_uPA: BioMAP Diversity Plus: BE3C Assay for urokinase plasminogen activator (uPA) Biomarker Activity (AID 2283038); details: primary human bronchial epithelial cells; actives raise or lower the signal
Procedure, shortened: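 ELISA for uPA on human primary bronchial epithelial cultures 24 h post-treatment, gain or loss against DMSO. Parallel SRB staining (0.1% after 10% TCA fixation, 560 nm) assessed overt cytotoxicity.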

[20] = read-out: Urokinase-type plasminogen activator receptor (uPAR), PLAUR (gene 5329); assay: BSK_BE3C_uPAR: BioMAP Diversity Plus: BE3C Assay for Urokinase-type plasminogen activator receptor (uPAR) Biomarker Activity (AID 2283039); details: primary human bronchial epithelial cells; actives raise or lower the signal
Procedure, shortened: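 uPAR levels were measured by ELISA after 24 h compound treatment of primary human bronchial epithelial cells, fitted in both directions relative to DMSO. Parallel SRB staining served as the cytotoxicity read-out.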

Measured: AC50

Sequence of human Vitamin D Receptor (VDR), VDR (gene 7421) (P11473 whole entry, looked up, the tested form may be a part): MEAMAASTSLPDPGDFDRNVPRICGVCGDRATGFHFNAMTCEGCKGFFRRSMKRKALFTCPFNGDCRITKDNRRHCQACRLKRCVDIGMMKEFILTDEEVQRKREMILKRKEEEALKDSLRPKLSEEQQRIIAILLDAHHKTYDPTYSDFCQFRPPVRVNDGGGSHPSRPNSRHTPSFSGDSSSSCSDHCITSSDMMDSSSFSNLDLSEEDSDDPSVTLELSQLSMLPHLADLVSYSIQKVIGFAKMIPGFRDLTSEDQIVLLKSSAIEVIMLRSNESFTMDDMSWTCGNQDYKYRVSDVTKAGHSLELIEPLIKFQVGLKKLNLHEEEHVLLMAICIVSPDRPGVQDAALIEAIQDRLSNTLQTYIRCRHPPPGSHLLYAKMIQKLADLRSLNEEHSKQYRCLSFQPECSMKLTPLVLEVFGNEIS

C#CCN1C(=O)COc2cc(F)c(N3C(=O)C4=C(CCCC4)C3=O)cc21
active: [13] 3.97 µM
inactive: all other assays above

CCC(C)Nc1c([N+](=O)[O-])cc(C(C)(C)C)cc1[N+](=O)[O-] (centres undefined)
active: [4] 20.2 µM | [5] 11.1 µM | [6] 39 µM | [7] 20 µM | [8] 19.7 µM | [9] 14.7 µM | [12] 21 µM | [14] 15.8 µM
inactive: all other assays above

CC(C)OC(=O)Nc1cccc(Cl)c1
inactive: all assays above

O=C(O)C(F)(F)C(F)(F)C(F)(F)C(F)(F)C(F)(F)C(F)(F)C(F)(F)F
inactive: [1] | [2] | [3] | [4] | [5] | [6] | [7] | [8] | [9] | [10] | [11] | [12] | [13] | [14] | [15] | [16] | [17] | [18] | [19] | [20]
active: [1] 30 µM and 16 µM and 22.5 µM | [4] 46.1 µM | [5] 25.8 µM [middle of 5 runs] | [11] 1.49 µM | [15] 43.9 µM [middle of 4 runs]

O=S(=O)(O)C(F)(F)C(F)(F)C(F)(F)C(F)(F)C(F)(F)C(F)(F)C(F)(F)C(F)(F)F
inactive: [1] | [2] | [3] | [4] | [5] | [6] | [7] | [8] | [9] | [10] | [11] | [12] | [14] | [16] | [17] | [18] | [19] | [20]
active: [4] 31.5 µM and 30.8 µM and 26.7 µM | [6] 37.7 µM and 13.7 µM | [7] 12.2 µM and 3.81 µM | [9] 19.8 µM [middle of 7 runs] | [11] 463 nM and 14.2 µM | [13] 23.1 µM [middle of 8 runs] | [15] 17.3 µM [middle of 7 runs] | [16] 43.3 µM [middle of 4 runs] | [17] 28.6 µM and 12.1 µM and 19.2 µM | [19] 32 µM [middle of 4 runs] | [20] 33.2 µM and 32.7 µM and 6.81 µM
